# Results taken from PubChem BioAssay (Tox21).
# Unmarked numbers belong to inactive results. Results filed as inconclusive are left out. Entries that show only a call come without a potency. Calls of active or inactive are those of the source. Unless noted, calls come from the whole dose curve; as a rule, active = well fitted curve in the direction sought with a large enough effect in the repeat runs; inconclusive = weak or mixed curves; inactive = no such curve, though single readings can be large; an effect the other way counts as inactive or inconclusive.
# Experiments:
# [1] = biological target: Luciferin 4-monooxygenase (Photinus pyralis) (UniProt P08659); assay: qHTS assay to identify small molecule inhibitors of firefly luciferase (AID 1224835); note: potency is the fitted concentration of half-maximal effect; nearly all actives have a fitted effect of over 25% in size
# In short: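 Quantitative HTS format; KM concentrations of both substrates. Purified P. pyralis FLuc activity quantified from luminescence images.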
# [2] = biological target: Thyrotropin receptor (Homo sapiens) (UniProt P16473); assay: qHTS assay to identify small molecule agonists of the thyroid stimulating hormone receptor (TSHR) signaling pathway (AID 1224843; calls by dose curve; note: nearly all actives have a fitted effect of over 45% in size; note: potency is the fitted concentration of half-maximal effect)
# In short: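 Using 15 concentrations per compound in triplicate, cAMP production was monitored in TSHR-HEK293 cells after 30 min compound incubation at RT; HTRF reagents followed, with fluorescence intensity recorded after 1 h.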
# [3] = qHTS assay to identify small molecule agonists of the hypoxia (HIF-1) signaling pathway - cell viability counter screen (AID 1224844; calls by dose curve; note: nearly all actives have a fitted effect of over 50% in size; note: potency is the fitted concentration of half-maximal effect)
# In short: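 HRE-bla ME-180; 0.5% dFBS; cpd 17 h, 37C, 5% CO2; CellTiter-Glo lum., 30 min RT, post-FRET read, same wells.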
# [4] = qHTS assay to identify small molecule agonists of the hypoxia (HIF-1) signaling pathway (AID 1224846; active = well fitted activation curve with a large enough effect in the signal ratio in the repeat runs, not every such curve was filed as active; the % refers to the signal ratio)
# In short: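 Reporter induction in HRE-bla ME-180 cells is taken as agonism: cells sit 5 hrs after plating, receive compounds or DMSO only, incubate 17 hrs at 37C under 5% CO2, and are loaded with CCF4-AM for beta-lactamase FRET measurement.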
# [5] = qHTS RealTime-Glo MT Cell Viability Assay in HepG2 cells - 24 hour (AID 1224867); note: nearly all actives have a fitted effect of over 50% in size; note: potency is the fitted concentration of half-maximal effect
# In short: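 qHTS, HepG2, 600 cells/well, RealTime-Glo (NanoLuc + prosubstrate) added with cells; 5 h preincubation; DMSO compound addition; 37 C; luminescence at 0/8/16/24/32/40 h.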
# [6] = A CellTox Green Cytotoxicity Assay to monitor cytotoxicity in HEK293 cells - 0 hour (AID 1224869); note: nearly all actives have a fitted effect of over 50% in size
# In short: (§1)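 Tox21 screen in HEK293: membrane-impermeant cyanine dye fluoresces on binding dead-cell DNA; compound pinned 5 h post-seeding, plates held at 37 C, signal read repeatedly through 40 h.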
# [7] = qHTS RealTime-Glo MT Cell Viability Assay in HepG2 cells - 40 hour (AID 1224870); note: nearly all actives have a fitted effect of over 50% in size; note: potency is the fitted concentration of half-maximal effect
# In short: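 HepG2 cells mixed with RealTime-Glo MT reagents (NanoLuc plus cell-permeant prosubstrate) were seeded at 600 cells/well, incubated 5 h at 37 C/5% CO2, then pinned with compounds in DMSO; nonlytic luminescence tracked viability during 40 h treatment.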
# [8] = qHTS assay to identify small molecule agonists of the constitutive androstane receptor (CAR) signaling pathway - cell viability counter screen (AID 1224836); note: nearly all actives have a fitted effect of over 45% in size; note: potency is the fitted concentration of half-maximal effect
# In short: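 HepG2-CYP2B6-hCAR, 2500 cells/well, 4 h pre-incubation; cpd 15 conc + PK11195 0.75 uM final; 23 h, 37 C/5% CO2; CellTiter-Fluor, fluorescence.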
# [9] = qHTS assay to identify small molecule antagonists of the constitutive androstane receptor (CAR) signaling pathway - cell viability counter screen (AID 1224837); note: nearly all actives have a fitted effect of over 45% in size; note: potency is the fitted concentration of half-maximal effect
# In short: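 To flag cytotoxic false antagonists, HepG2 hCAR/CYP2B6-2.2kb cells were treated 23 hr with 15-concentration compound series and 50 nM CITCO at 37 C/5% CO2; CellTiter-Fluor fluorescence was the measured end point.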
# [10] = biological target: Nuclear receptor subfamily 1 group I member 3 (Homo sapiens) (UniProt Q14994); assay: qHTS assay to identify small molecule antagonists of the constitutive androstane receptor (CAR) signaling pathway (AID 1224838);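 note: HepG2 cells stably expressing hCAR with CYP2B6 luciferase reporter stimulated by CITCO; nearly all actives have a fitted effect of over 40% in size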; note: potency is the fitted concentration of half-maximal effect
# In short: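 Human hepatoma HepG2 cells expressing hCAR and a CYP2B6 promoter (2.2 kb) luciferase construct; compound titration (15 points) with 50 nM CITCO final, 24 h at 37 C/5% CO2; luminescence via ONE-Glo after 30 min at room temperature.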
# [11] = biological target: Nuclear receptor subfamily 1 group I member 3 (Homo sapiens) (UniProt Q14994); assay: qHTS assay to identify small molecule agonists of the constitutive androstane receptor (CAR) signaling pathway (AID 1224839); note: nearly all actives have a fitted effect of over 15% in size; note: potency is the fitted concentration of half-maximal effect;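 for activation: HepG2 cells stably carrying human CAR and a CYP2B6 luciferase reporter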
# In short: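 HepG2-CYP2B6-hCAR cells, 2500/well, 4 h pre-incubation; compounds 15 conc.; PK11195 0.75 uM final; 24 h, 37 C/5% CO2; ONE-Glo luciferase read.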
# [12] = qHTS assay to identify small molecule antagonists of the estrogen related receptor signaling pathway with the pleiotropic PPARgamma coactivator (PGC) from Tox21 10K library - cell viability counter screen (AID 1224840; active = well fitted cell-killing curve with a large enough effect in the repeat runs, not every such curve was filed as active; note: nearly all actives have a fitted effect of over 40% in size; note: potency is the fitted concentration of half-maximal effect)
# In short: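 Seeded PGC/ERR cells (2,000/well, 6 h, 37 C/5% CO2) get compound by pin tool; 17.5 h incubation at 37 C; CellTiter-Fluor added, 30 min, fluorescence measured.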
# [13] = qHTS assay to identify small molecule agonists of H2AX (AID 1224845; active = well fitted activation curve with a large enough effect in the signal ratio in the repeat runs, not every such curve was filed as active; the % refers to the signal ratio; note: potency is the fitted concentration of half-maximal effect)
# In short: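 Wild-type CHO-K1 cells plated overnight, then exposed 3 hr at 37C to compounds at 15 concentrations (0.76% DMSO). Lysed, then HTRF anti-pH2AX(S139)-cryptate/anti-H2AX-d2 detection after 24 hr at room temperature; emissions 665 and 620 nm.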
# [14] = qHTS RealTime-Glo MT Cell Viability Assay in HEK293 cells - 32 hour (AID 1224868); note: nearly all actives have a fitted effect of over 50% in size; note: potency is the fitted concentration of half-maximal effect
# In short: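 Assay medium contained NanoLuc luciferase plus cell-permeant prosubstrate, added with HEK293 cells at 600 cells/well. After 5 h at 37 C/5% CO2 compounds were added; plates stayed at 37 C for 40 h with serial luminescence reads.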
# [15] = qHTS assay to identify small molecule agonists of the estrogen related receptor signaling pathway with the pleiotropic PPARgamma coactivator (PGC) from Tox21 10K library (AID 1224842); note: nearly all actives have a fitted effect of over 15% in size
# In short: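 PGC/ERR reporter cells (NTP line) were seeded 2,000 per well, rested 6 h at 37 C/5% CO2, then pin-dosed with compounds in DMSO for 18 h at 37 C; luciferase read by One-Glo luminescence after 30 min at room temperature.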
# [16] = qHTS assay to identify small molecule antagonists of the estrogen related receptor (ERR) signaling pathway from Tox21 library (AID 1224848); note: nearly all actives have a fitted effect of over 50% in size; note: potency is the fitted concentration of half-maximal effect
# In short: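 Tox21 10K compounds in DMSO tested for ERR pathway antagonism in NTP's ERR cell line; 18 h, 37 C exposure; ONE-Glo luminescence.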
# [17] = qHTS assay to identify small molecule agonists of the estrogen related receptor (ERR) signaling pathway from Tox21 library (AID 1224849; calls by dose curve; note: nearly all actives have a fitted effect of over 15% in size); conditions: ERR reporter cell line, ONE-Glo luciferase, 18 h; at 92.4 µM (top of the series) unless noted
# In short: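 Tox21 compounds tested for ERR agonism in an NTP reporter cell line: 18 h treatment at 37 C, then ONE-Glo luminescence.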
# [18] = A CellTox Green Cytotoxicity Assay to monitor cytotoxicity in HEK293 cells - 40 hour (AID 1224871); note: nearly all actives have a fitted effect of over 45% in size; note: potency is the fitted concentration of half-maximal effect
# In short: as §1
# [19] = qHTS assay to identify small molecule agonists of H2AX - cell viability counter screen (AID 1224847; calls by dose curve; note: nearly all actives have a fitted effect of over 30% in size; note: potency is the fitted concentration of half-maximal effect)
# In short: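 Cells plated first: CHO-K1, 1000 per well in 10% FBS medium, incubated overnight at 37C. Then 15-point compound titration added (final DMSO 0.76%) for 3 hr. Finally CellTiter-Glo added and luminescence read.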
# [20] = qHTS assay to identify small molecule antagonists of the estrogen related receptor signaling pathway with the pleiotropic PPARgamma coactivator (PGC) from Tox21 10K library (AID 1224841; call rule not given here; note: potency is the fitted concentration of half-maximal effect)
# In short: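 Test chemicals dissolved in DMSO were applied to pre-incubated (6 h) PGC/ERR cells at 2,000 cells/well for an 18 h, 37 C treatment; reporter luminescence was then read using One-Glo.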
# Chain of Thyrotropin receptor (Homo sapiens) (P16473 whole entry, looked up): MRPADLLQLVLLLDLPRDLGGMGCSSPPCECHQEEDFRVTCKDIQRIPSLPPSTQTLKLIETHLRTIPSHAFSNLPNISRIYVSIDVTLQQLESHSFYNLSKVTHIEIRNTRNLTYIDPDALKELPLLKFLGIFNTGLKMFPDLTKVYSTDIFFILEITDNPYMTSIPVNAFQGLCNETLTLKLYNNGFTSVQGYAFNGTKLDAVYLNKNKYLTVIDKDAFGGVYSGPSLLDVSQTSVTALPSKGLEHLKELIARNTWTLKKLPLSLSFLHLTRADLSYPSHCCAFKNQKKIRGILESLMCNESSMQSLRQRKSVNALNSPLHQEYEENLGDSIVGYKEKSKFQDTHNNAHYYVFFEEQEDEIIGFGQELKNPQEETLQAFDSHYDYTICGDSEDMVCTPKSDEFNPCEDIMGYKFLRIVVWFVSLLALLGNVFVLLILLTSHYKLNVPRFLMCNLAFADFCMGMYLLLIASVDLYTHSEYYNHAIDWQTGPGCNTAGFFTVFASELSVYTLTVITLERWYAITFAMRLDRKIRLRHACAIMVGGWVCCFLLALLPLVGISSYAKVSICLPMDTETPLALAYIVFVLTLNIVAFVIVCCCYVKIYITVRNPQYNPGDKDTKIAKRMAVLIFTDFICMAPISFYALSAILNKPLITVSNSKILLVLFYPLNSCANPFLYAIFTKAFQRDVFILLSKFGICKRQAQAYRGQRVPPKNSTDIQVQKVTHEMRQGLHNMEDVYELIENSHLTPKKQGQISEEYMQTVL
# Chain of Nuclear receptor subfamily 1 group I member 3 (Homo sapiens) (Q14994 whole entry, looked up): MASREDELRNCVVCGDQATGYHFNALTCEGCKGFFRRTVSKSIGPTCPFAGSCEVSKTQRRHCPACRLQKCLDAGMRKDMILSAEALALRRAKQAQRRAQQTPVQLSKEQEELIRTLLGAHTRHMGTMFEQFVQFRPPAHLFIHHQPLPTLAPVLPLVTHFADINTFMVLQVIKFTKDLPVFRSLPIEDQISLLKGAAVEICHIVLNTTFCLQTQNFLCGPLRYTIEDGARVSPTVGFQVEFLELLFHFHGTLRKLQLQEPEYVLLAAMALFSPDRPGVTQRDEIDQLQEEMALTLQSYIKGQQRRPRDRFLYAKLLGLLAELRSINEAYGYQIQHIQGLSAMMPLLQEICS
# Chain of Luciferin 4-monooxygenase (Photinus pyralis) (P08659 whole entry, looked up): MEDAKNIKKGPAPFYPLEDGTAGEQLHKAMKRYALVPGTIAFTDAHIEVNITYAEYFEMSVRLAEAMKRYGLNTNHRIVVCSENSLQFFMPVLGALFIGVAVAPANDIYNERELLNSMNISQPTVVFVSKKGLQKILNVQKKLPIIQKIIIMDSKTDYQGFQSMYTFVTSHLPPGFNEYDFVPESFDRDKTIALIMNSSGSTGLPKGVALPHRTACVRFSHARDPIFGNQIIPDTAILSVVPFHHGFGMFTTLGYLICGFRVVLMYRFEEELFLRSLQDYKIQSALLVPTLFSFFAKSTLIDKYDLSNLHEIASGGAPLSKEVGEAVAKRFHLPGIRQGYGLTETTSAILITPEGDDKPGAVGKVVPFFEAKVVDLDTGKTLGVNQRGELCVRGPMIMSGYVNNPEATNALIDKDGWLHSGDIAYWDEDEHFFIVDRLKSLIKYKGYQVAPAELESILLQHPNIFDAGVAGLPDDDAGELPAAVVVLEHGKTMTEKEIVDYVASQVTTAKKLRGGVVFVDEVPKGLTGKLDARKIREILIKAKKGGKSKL
SMILES,Potency [1],Potency [2],Potency [3],outcome [4],Potency [5],Potency [6],Potency [7],Potency [8],Potency [9],Potency [10],Potency [11],Potency [12],Potency [13],Potency [14],Potency [15],Potency [16],"activity change, positive = activation [17]",Potency [18],Potency [19],Potency [20]
CN(C)c1ccc(N=Nc2ccccc2)cc1,0.252 µM (active),inactive,inactive,inactive,inactive,inactive,inactive,–,–,–,–,–,–,–,–,–,–,–,–,–
O=CC(Br)(Br)Br,–,30.5 µM (active),–,–,48.8 µM (active),inactive,–,30.5 µM (active),27.2 µM (active),30.5 µM (active),inactive,15.3 µM (active),31.8 µM (active),2.45 µM (active),–,–,–,–,–,–
CC(=O)/C=C/c1ccc2c(c1)OCO2,–,–,inactive,inactive,inactive,inactive,inactive,inactive,inactive,inactive,inactive,–,–,inactive,inactive,43.5 µM (active),-46.7%,inactive,–,–
Oc1ccc2ccc3cccc4ccc1c2c34,–,inactive,inactive,inactive,–,inactive,–,inactive,inactive,inactive,61.1 µM (active),inactive,–,15.5 µM (active),–,–,–,–,–,–
CCOC(=O)c1ccccc1S(=O)(=O)NC(=O)Nc1nc(Cl)cc(OC)n1,–,inactive,inactive,inactive,inactive,–,inactive,inactive,inactive,inactive,inactive,inactive,inactive,–,–,–,–,–,inactive,–
O=C1NCN(c2ccccc2)C12CCN(CC1COc3ccccc3O1)CC2 (stereo not given),–,inactive,–,inactive,–,inactive,inactive,inactive,inactive,inactive,inactive,inactive,inactive,–,inactive,–,0.381% [at 42.5 µM],inactive,inactive,–
CCCCCCCCCC[N+](C)(C)CCCCCCCCCC,–,inactive,27.5 µM (active),–,7.76 µM (active),inactive,–,43.3 µM (active),24.3 µM (active),27.3 µM (active),inactive,27.3 µM (active),–,1.1 µM (active),–,–,–,17.4 µM (active),40.1 µM (active),–
CCOP(=S)(OCC)OC(Cl)C(Cl)(Cl)Cl (stereo not given),–,inactive,inactive,inactive,inactive,inactive,inactive,inactive,inactive,inactive,–,inactive,–,–,inactive,inactive,4.56%,–,inactive,inactive
N#C/C=C/C#N,–,inactive,–,–,inactive,inactive,inactive,inactive,inactive,inactive,64 µM (active),inactive,inactive,–,–,–,–,–,inactive,–
CCCSP(=O)(OCC)SCCC,–,–,inactive,inactive,inactive,inactive,inactive,inactive,inactive,inactive,25.2 µM (active),inactive,inactive,inactive,–,–,–,inactive,inactive,–
Clc1ccc(-c2ccccc2)cc1,–,inactive,inactive,inactive,inactive,inactive,inactive,inactive,inactive,inactive,inactive,inactive,inactive,inactive,inactive,inactive,3.89%,–,inactive,inactive
C=CC(=O)OCC(COC(=O)C=C)(COC(=O)C=C)COC(=O)C=C,–,8.63 µM (active),6.92 µM (active),–,6.16 µM (active),inactive,5.49 µM (active),15.4 µM (active),8.63 µM (active),8.63 µM (active),inactive,5.45 µM (active),–,3.89 µM (active),inactive,13.7 µM (active),-79.4%,–,–,13.7 µM (active)
CCCCCCCCCCCCCCC(Br)C(=O)O (stereo not given),–,–,49 µM (active),–,inactive,inactive,–,inactive,inactive,inactive,inactive,inactive,inactive,–,–,–,–,–,inactive,–
C=COCCCl,–,inactive,inactive,inactive,inactive,inactive,inactive,inactive,inactive,inactive,inactive,inactive,inactive,inactive,inactive,inactive,14.7%,–,inactive,inactive
Oc1ccc(I)cc1,–,inactive,inactive,inactive,inactive,inactive,inactive,inactive,inactive,inactive,inactive,inactive,inactive,inactive,–,–,–,inactive,inactive,–
